Measurements published in PubChem BioAssay AID1159580 (chemical genetic matrix, 2015).
The campaign covered roughly 5,500 compounds. About 2,000 (36%) were called active. Roughly 18% stayed inconclusive and do not appear here. No stated cut-off is given here; in the data, active means normalized growth mostly below about 0.91 (no sharp cut-off); inconclusive means no clear call, values can overlap the other calls; inactive means mostly above about 0.92. The list shows a part of the results.

Test: chemical genetic growth profiling, strain panel (AID 1159580);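 further: tested at 20 µM; growth read once vehicle control cultures reached saturation at 30 °C; 1 = growth at the plate median or of vehicle wells; lower values mean less growth of the strain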
Details: growth OD

Measured: normalized growth

CNC(=O)N(C)c1nnc(C(C)(C)C)s1
inactive: S. cerevisiae deletion strains, locus YJR075W, strain HOC1, hits give low values 1.02 | S. cerevisiae deletion strains, locus YKL009W, strain mrt4, hits give low values 1.04 | S. cerevisiae deletion strains, locus YKL068W, hits give low values 1.01 | S. cerevisiae deletion strains, locus YKL085W, strain MDH1 (second series), hits give low values 1.02 | S. cerevisiae deletion strains, locus YKL085W, strain MDH1, hits give low values 1.02 | S. cerevisiae deletion strains, locus YKL160W, strain elf1, hits give low values 0.992 | S. cerevisiae deletion strains, locus YKL190W, strain CNB1, hits give low values 1.01 | S. cerevisiae deletion strains, locus YKR001C, strain vps1, hits give low values 1.04 | S. cerevisiae deletion strains, locus YKR026C, strain gcn3, hits give low values 0.991 | S. cerevisiae deletion strains, locus YKR091W, strain srl3, hits give low values 0.974 | S. cerevisiae deletion strains, locus YLL001W, strain dnm1, hits give low values 0.988 | S. cerevisiae deletion strains, locus YLL026W, hits give low values 0.992 | S. cerevisiae deletion strains, locus YLL041C, strain sdh2, hits give low values 0.98 | S. cerevisiae deletion strains, locus YLR027C, strain aat2, hits give low values 0.973 | S. cerevisiae deletion strains, locus YLR039C, strain RIC1, hits give low values 1.07 | S. cerevisiae deletion strains, locus YLR058C, strain SHM2, hits give low values 1.01 | S. cerevisiae deletion strains, locus YLR102C, strain apc9, hits give low values 1.03 | S. cerevisiae deletion strains, locus YLR221C, strain rsa3, hits give low values 1.01 | S. cerevisiae deletion strains, locus YLR258W, strain gsy2, hits give low values 0.975 | S. cerevisiae deletion strains, locus YLR262C, strain YPT6 (second series), hits give low values 1.03 | S. cerevisiae deletion strains, locus YLR262C, strain YPT6, hits give low values 1.09 | S. cerevisiae deletion strains, locus YLR268W, strain sec22, hits give low values 1.02 | S. cerevisiae deletion strains, locus YLR320W, strain mms22, hits give low values 1.03 | S. cerevisiae deletion strains, locus YLR330W, strain CHS5, hits give low values 1.02 | S. cerevisiae deletion strains, locus YLR342W, strain FKS1 (second series), hits give low values 1.07 | S. cerevisiae deletion strains, locus YLR342W, strain FKS1, hits give low values 0.998 | S. cerevisiae deletion strains, locus YLR357W, strain rsc2, hits give low values 0.972 | S. cerevisiae deletion strains, locus YLR370C, strain arc18, hits give low values 0.983 | S. cerevisiae deletion strains, locus YLR371W, strain rom2, hits give low values 1.02 | S. cerevisiae deletion strains, locus YLR384C, strain iki3, hits give low values 1.01 | S. cerevisiae deletion strains, locus YLR418C, strain cdc73, hits give low values 1.09 | S. cerevisiae deletion strains, locus YML016C, strain PPZ1, hits give low values 1.01 | S. cerevisiae deletion strains, locus YML032C, strain rad52, hits give low values 1.01 | S. cerevisiae deletion strains, locus YML120C, strain ndi1, hits give low values 1.01 | S. cerevisiae deletion strains, locus YML124C, strain tub3, hits give low values 1.01 | S. cerevisiae deletion strains, locus YMR058W, strain fet3, hits give low values 0.977 | S. cerevisiae deletion strains, locus YMR078C, strain ctf18, hits give low values 1.02 | S. cerevisiae deletion strains, locus YMR125W, strain sto1, hits give low values 0.942 | S. cerevisiae deletion strains, locus YMR129W, hits give low values 0.998 | S. cerevisiae deletion strains, locus YMR205C, strain PFK2, hits give low values 0.969 | S. cerevisiae deletion strains, locus YMR223W, strain ubp8, hits give low values 1.02 | S. cerevisiae deletion strains, locus YMR231W, strain pep5, hits give low values 1.01 | S. cerevisiae deletion strains, locus YMR263W, strain SAP30, hits give low values 1.02 | S. cerevisiae deletion strains, locus YMR307W, strain GAS1, hits give low values 1.1 | S. cerevisiae deletion strains, locus YNL067W, strain RPL9B, hits give low values 1.02 | S. cerevisiae deletion strains, locus YNL071W, strain lat1, hits give low values 0.993 | S. cerevisiae deletion strains, locus YNL128W, strain TEP1, hits give low values 1.01 | S. cerevisiae deletion strains, locus YNL153C, strain GIM3, hits give low values 1.01 | S. cerevisiae deletion strains, locus YNL209W, strain ssb2, hits give low values 1.01 | S. cerevisiae deletion strains, locus YNL233W, strain BNI4, hits give low values 1.01 | S. cerevisiae deletion strains, locus YNL248C, strain rpa49, hits give low values 0.995 | S. cerevisiae deletion strains, locus YNL250W, strain rad50, hits give low values 1.02 | S. cerevisiae deletion strains, locus YNL271C, strain bni1, hits give low values 1.03 | S. cerevisiae deletion strains, locus YNL298W, strain CLA4, hits give low values 1.03 | S. cerevisiae deletion strains, locus YNL307C, strain MCK1, hits give low values 1.02 | S. cerevisiae deletion strains, locus YNL322C, strain KRE1 (second series), hits give low values 0.986 | S. cerevisiae deletion strains, locus YNL322C, strain KRE1, hits give low values 1.01 | S. cerevisiae deletion strains, locus YNR049C, strain mso1, hits give low values 0.974 | S. cerevisiae deletion strains, locus YNR052C, strain pop2, hits give low values 1.03 | S. cerevisiae deletion strains, locus YOL006C, strain TOP1, hits give low values 1.06 | S. cerevisiae deletion strains, locus YOL012C, strain htz1 1.29 | S. cerevisiae deletion strains, locus YOL147C, strain pex11, hits give low values 1.01 | S. cerevisiae deletion strains, locus YOR001W, strain rrp6, hits give low values 1.01 | S. cerevisiae deletion strains, locus YOR061W, strain CKA2, hits give low values 1.01 | S. cerevisiae deletion strains, locus YOR069W, strain VPS5, hits give low values 1 | S. cerevisiae deletion strains, locus YOR070C, strain gyp1, hits give low values 1 | S. cerevisiae deletion strains, locus YOR080W, strain dia2, hits give low values 0.998 | S. cerevisiae deletion strains, locus YOR083W, strain WHI5, hits give low values 0.991 | S. cerevisiae deletion strains, locus YOR106W, strain vam3, hits give low values 0.961 | S. cerevisiae deletion strains, locus YOR136W, strain idh2, hits give low values 1.01 | S. cerevisiae deletion strains, locus YOR144C, strain elg1, hits give low values 1.01 | S. cerevisiae deletion strains, locus YOR184W, strain ser1, hits give low values 1.04 | S. cerevisiae deletion strains, locus YOR265W, strain rbl2, hits give low values 0.994 | S. cerevisiae deletion strains, locus YOR270C, strain vph1, hits give low values 1.01 | S. cerevisiae deletion strains, locus YOR290C, strain snf2, hits give low values 0.959 | S. cerevisiae deletion strains, locus YOR316C, strain cot1, hits give low values 1.02 | S. cerevisiae deletion strains, locus YPL051W, strain arl3, hits give low values 1.01 | S. cerevisiae deletion strains, locus YPL055C, strain LGE1, hits give low values 1.03 | S. cerevisiae deletion strains, locus YPL078C, strain atp4, hits give low values 0.961 | S. cerevisiae deletion strains, locus YPL106C, strain sse1, hits give low values 1.02 | S. cerevisiae deletion strains, locus YPL240C, strain hsp82, hits give low values 0.994 | S. cerevisiae deletion strains, locus YPL241C, strain CIN2, hits give low values 1.02 | S. cerevisiae deletion strains, locus YPR119W, strain clb2, hits give low values 1.01 | S. cerevisiae deletion strains, locus YPR141C, strain kar3, hits give low values 1.02 | S. cerevisiae deletion strains, locus YPR163C, strain tif3, hits give low values 1.01 | S. cerevisiae deletion strains, locus YPR167C, strain met16, hits give low values 1.03 | S. cerevisiae deletion strains, strain wtn01, hits give low values 1.03 | S. cerevisiae strains, strain wild type, hits give low values 1.01
